According to PubChem BioAssay (NCATS):
Results filed as inconclusive are left out. Where a call stands in place of a potency, no number is given. Active and inactive are the calls of the source. The call rests on the fitted dose curve; in most records, active means well fitted inhibition curve with a large enough effect; inconclusive means small, poorly fitted or top-dose-only effect; inactive means no such curve, though single readings can be large or run the other way.

What follows are molecules tested against Retinaldehyde dehydrogenase 3 (Homo sapiens) (UniProt P47895) (assay: qHTS for Inhibitors of the Aldehyde Dehydrogenase Family (ALDH1A3) Validation screen (AID 2061312; further: nearly all actives have a fitted effect of over 45% in size)). Details: ALDH1A3 enzyme inhibition qHTS validation, fluorescence; series mostly up to 84.7 µM.

SMILES | Potency
C(=C\c1ccccc1)/CN1CCN(C(c2ccccc2)c2ccccc2)CC1 | inactive
CC(C)NNC(=O)c1ccncc1 | inactive
CN(C)CCC(c1ccc(Cl)cc1)c1ccccn1 (stereo not given) | inactive
NC(N)=NC(=O)c1nc(Cl)c(N2CCCCCC2)nc1N | inactive
CCCCCCCC/C=C\CCCCCCCC(=O)NCCO | inactive
C[C@]12C=CC(=O)C=C1CC[C@H]1[C@@H]3C[C@@H](O)[C@](O)(C(=O)CO)[C@@]3(C)C[C@H](O)[C@@]12F | inactive
c1ccc2c(c1)CC(N1CCN(c3cccc4c3OCCO4)CC1)C2 | inactive
Cc1ccccc1C(OCCN(C)C)c1ccccc1 (stereo not given) | inactive
CNC(=O)c1cc2c(cn1)[nH]c1ccccc12 | inactive
NCCCNCCSP(=O)(O)O | inactive
CC(C)CC(NP(=O)(O)O[C@@H]1O[C@@H](C)[C@H](O)[C@@H](O)[C@H]1O)C(=O)NC(Cc1c[nH]c2ccccc12)C(=O)O (stereo not given in full) | inactive
O=C1C2C=CC=CC2=NC(=S)N1CCN1CCC(=C(c2ccc(F)cc2)c2ccc(F)cc2)CC1 (stereo not given) | inactive
CC1CNCCN1S(=O)(=O)c1cccc2cnccc12 (stereo not given) | inactive
C[N+](C)(C)CCCCCCCCCC[N+](C)(C)C | inactive
Cn1c(=O)c2[nH]c(C3CCCC3)nc2n(C)c1=O | inactive
C[C@](N)(Cc1ccc(O)cc1)C(=O)O | inactive
CSC(=N)N | inactive
NCCCS(=O)(=O)O | inactive
NCCCC(=O)O | inactive
CCOC(=O)C1=C[C@]2(CC)CCCN3CCc4c(n1c1ccccc41)[C@@H]32 | inactive

SMILES | Potency
c1ccc(C2CN3CCSC3=N2)cc1 (stereo not given) | inactive
COCCOC(=O)C1=C(C)NC(C)=C(C(=O)OC/C=C/c2ccccc2)C1c1cccc([N+](=O)[O-])c1 (stereo not given) | inactive
CCCCC[C@H](CC(=O)NO)C(=O)N[C@H](C(=O)N1CCC[C@H]1CO)C(C)C | inactive
O=C(O)CNC(=O)C(CS)Cc1ccccc1 (stereo not given) | inactive
Nc1ccc(CCNc2ncnc3c2ncn3C2OC(CO)C(O)C2O)cc1 (stereo not given) | inactive
Nc1ccc(-c2nc3ccc(-c4nc5ccc(N)cc5[nH]4)cc3[nH]2)cc1 | inactive
NC(N)=N/N=C/c1c(Cl)cccc1Cl | inactive
CC(C)NC[C@H](O)COc1cccc2[nH]ccc12 | inactive
CCc1cccc(N(C)C(N)=Nc2cccc3ccccc23)c1 | inactive
N[C@H](CCCP(=O)(O)O)C(=O)O | inactive
Fc1ccc(CN(C2=NCCN2)c2c(Cl)cccc2Cl)cc1 | inactive
CCSC(=N)N | inactive
COc1cc(C(O)C(=O)O)ccc1O (stereo not given) | inactive
Cn1c(=O)c2[nH]c(-c3ccccc3)nc2n(C)c1=O | inactive
CC1(C)CCC=[N+]1[O-] | inactive
C[N+]1(C)CCC(OC(=O)C(c2ccccc2)c2ccccc2)CC1 | inactive
CNCCCC1c2ccccc2C=Cc2ccccc21 | inactive
N[C@@H](Cc1ccc(F)cc1)C(=O)O | inactive
CC(=O)OC(C)C[N+](C)(C)C (stereo not given) | inactive
O=C(Nc1ccncc1)c1cc([N+](=O)[O-])ccc1Cl | inactive
